This is an account of results in PubChem BioAssay.

Calls of active or inactive are those of the source.

Assay [1] is described as follows: compounds binding Alexa647 anti-His antibody – biochemical, small-molecule microarray, 635 nm fluorescence, artefact control for SMM control protein annotation, primary screen (AID 1128).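 Note: score merges feature fluorescence with signal-to-noise for each printed compound spot.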 The following applies: higher = more signal.
Assay [2] has as its system Human papillomavirus type 1a E7 protein (residues 1-88). Put plainly: HPV1a E7 small-molecule binders, primary screen, biochemical, small-molecule microarray, residues 1-88, 635 nm (AID 1129). The settings on record: small-molecule microarray binding, fluorescence 635 nm; higher = more signal.
The target of assay [3] is Focal adhesion kinase 1 (Homo sapiens) (UniProt Q05397). Description: PTK2 protein binding on printed compound slides – biochemical, small-molecule microarray, 635/667 nm fluorescence, BSA, DTT, primary screen (AID 1130).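 Note: composite of spot emission at 667 nm and signal to noise over triplicate slides.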 The following applies: 635 nm fluorescence, higher = more signal.
Assay [4] concerns Fibrinogen (Alexa647-labelled). Put plainly: Alexa647-fibrinogen binding to printed small molecules – biochemical, small-molecule microarray, 635/667 nm fluorescence, artefact control for SMM control-protein annotation, profiling panel (AID 1131).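 Note: z-score merges 667 nm fluorescence with per-spot signal-to-noise over triplicate slides.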 The following applies: fibrinogen-A647 binding fluorescence, higher = more signal.
In assay [5] the target is Follistatin (Homo sapiens) (UniProt P19883). Description: FST protein binding to printed compounds – biochemical, small-molecule microarray, 635/667 nm fluorescence, primary screen (AID 1132). The following applies: 635 nm fluorescence, higher = more signal.
In assay [6] the target is Fibroblast growth factor 2 (Homo sapiens) (UniProt P09038). Description: basic fibroblast growth factor binding to printed compounds – biochemical, small-molecule microarray, 635/667 nm fluorescence, primary screen (AID 1133). The following applies: FGF2, fluorescence 635/667, higher = more signal.
A short description of assay [7]: JC-1 mitochondrial potential readout, lung cancer cells – cell-based, A549, JC-1 fluorescence, basal, 24 h, 100 nL, profiling panel (AID 1138).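 Note: A549 lung adenocarcinoma cells under basal conditions with no added stimulus; test concentration not given here.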 The settings on record: higher = more signal.
The test system of assay [8] is Lefty1. Put plainly: Lefty1 protein binding to printed compounds – biochemical, small-molecule microarray, 635/667 nm fluorescence, primary screen (AID 1139). The following applies: fluorescence 635/667, higher = more signal.
Assay [9] relates to wheat germ agglutinin (Triticum aestivum), Alexa647-labelled. Put plainly: Alexa647-WGA lectin binding to printed small molecules – biochemical, small-molecule microarray, 635/667 nm fluorescence, artefact control for SMM control-protein annotation, profiling panel (AID 1140).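 Note: score merges 667 nm feature emission with signal to noise over triplicate slides.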 The settings on record: WGA-A647 binding, 635 nm fluorescence, higher = more signal.
For assay [10], the target named is Luciferin 4-monooxygenase (Photinus pyralis) (UniProt P08659). Description: inhibition of purified Photinus pyralis luciferase – biochemical, luminescence, purified enzyme, 2006 set, primary screen (AID 1141).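 Note: cell-free assay with purified firefly luciferase at 100 ng per well in PBS; test concentration not given here.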 The following applies: purified firefly luciferase, SteadyGlo luminescence, 30 min; higher = more signal, called active from +8 up or from −8 down.
Sequence of Luciferin 4-monooxygenase (Photinus pyralis) (P08659 whole entry, looked up): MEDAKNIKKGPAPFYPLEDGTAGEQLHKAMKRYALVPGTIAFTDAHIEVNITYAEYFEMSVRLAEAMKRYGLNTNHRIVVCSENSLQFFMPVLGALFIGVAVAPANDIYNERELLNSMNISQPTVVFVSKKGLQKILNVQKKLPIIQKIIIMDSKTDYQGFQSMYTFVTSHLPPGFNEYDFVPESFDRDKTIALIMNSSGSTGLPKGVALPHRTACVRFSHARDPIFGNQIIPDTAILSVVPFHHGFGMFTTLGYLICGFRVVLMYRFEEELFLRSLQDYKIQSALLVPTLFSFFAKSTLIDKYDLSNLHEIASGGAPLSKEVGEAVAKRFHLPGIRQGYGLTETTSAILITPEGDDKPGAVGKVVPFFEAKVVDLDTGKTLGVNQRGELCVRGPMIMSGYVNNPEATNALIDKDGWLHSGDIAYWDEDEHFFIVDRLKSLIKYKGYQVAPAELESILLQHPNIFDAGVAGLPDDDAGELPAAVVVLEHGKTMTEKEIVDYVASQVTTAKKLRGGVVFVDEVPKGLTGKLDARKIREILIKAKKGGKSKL

Sequence of Focal adhesion kinase 1 (Homo sapiens) (Q05397 whole entry, looked up): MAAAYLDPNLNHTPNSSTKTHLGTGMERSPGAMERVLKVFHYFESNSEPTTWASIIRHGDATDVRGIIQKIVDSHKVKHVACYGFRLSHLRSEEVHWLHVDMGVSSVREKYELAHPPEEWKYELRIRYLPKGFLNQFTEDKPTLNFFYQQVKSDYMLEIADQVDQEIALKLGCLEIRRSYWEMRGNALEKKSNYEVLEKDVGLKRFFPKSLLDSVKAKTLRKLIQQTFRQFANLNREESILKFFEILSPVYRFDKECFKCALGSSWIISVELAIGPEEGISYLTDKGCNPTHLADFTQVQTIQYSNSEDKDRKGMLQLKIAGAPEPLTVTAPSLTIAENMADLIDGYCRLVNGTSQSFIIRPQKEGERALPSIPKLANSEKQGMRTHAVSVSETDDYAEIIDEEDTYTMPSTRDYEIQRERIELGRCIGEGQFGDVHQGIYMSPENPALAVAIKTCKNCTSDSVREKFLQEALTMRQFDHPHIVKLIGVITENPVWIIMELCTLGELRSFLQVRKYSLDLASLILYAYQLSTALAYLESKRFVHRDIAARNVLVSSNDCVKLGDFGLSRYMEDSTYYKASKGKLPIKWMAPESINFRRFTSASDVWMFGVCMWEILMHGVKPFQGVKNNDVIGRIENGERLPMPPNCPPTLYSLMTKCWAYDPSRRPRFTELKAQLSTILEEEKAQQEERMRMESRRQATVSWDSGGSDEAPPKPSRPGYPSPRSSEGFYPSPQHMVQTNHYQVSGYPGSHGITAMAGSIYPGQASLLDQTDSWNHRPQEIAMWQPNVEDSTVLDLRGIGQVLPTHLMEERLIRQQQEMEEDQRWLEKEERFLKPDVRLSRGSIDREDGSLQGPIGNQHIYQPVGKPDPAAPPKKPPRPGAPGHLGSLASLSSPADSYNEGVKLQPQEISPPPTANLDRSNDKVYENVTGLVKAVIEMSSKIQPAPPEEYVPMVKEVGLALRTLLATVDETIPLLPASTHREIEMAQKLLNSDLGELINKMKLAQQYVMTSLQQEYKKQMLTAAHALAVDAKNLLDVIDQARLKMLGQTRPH
Sequence of Fibroblast growth factor 2 (Homo sapiens) (P09038 whole entry, looked up): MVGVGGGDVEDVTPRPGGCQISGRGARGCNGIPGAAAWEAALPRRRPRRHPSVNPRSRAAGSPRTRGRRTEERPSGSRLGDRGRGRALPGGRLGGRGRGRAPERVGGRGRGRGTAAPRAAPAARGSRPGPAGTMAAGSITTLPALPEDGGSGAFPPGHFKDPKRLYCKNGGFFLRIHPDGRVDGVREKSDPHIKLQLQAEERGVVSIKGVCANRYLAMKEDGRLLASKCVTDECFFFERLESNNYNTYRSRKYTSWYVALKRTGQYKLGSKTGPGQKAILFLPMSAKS
Sequence of Follistatin (Homo sapiens) (P19883 whole entry, looked up): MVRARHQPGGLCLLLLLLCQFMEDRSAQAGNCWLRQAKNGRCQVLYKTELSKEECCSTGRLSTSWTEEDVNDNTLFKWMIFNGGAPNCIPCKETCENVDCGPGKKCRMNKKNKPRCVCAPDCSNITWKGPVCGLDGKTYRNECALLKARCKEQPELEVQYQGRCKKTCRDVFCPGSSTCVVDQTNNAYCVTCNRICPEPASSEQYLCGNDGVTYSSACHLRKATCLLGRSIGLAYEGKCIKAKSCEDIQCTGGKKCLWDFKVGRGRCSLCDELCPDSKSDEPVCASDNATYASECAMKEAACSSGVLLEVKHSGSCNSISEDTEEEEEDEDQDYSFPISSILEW

Regarding `CCOc1ccc(N2C(=O)CSC2c2cccc([N+](=O)[O-])c2)cc1` (stereo not given), the composite z-score in assay [1] was found to be 0.798; in assay [2], 0.636; in assay [3] it was 0.65; in assay [4], 0.71; in assay [5], 0.0936; in assay [6], 0.176. The figures for the composite z-score in assay [8] and in assay [9] were -0.157 and 1.09, respectively. The z-score in assay [7] was 0.56; in assay [10] it was 0.8 (inactive).

In the case of `COCC(=C=CC[C@H](O)c1cccc(OCCO)c1)C[C@H](O)c1cc(Cl)cc(Cl)c1O`, the composite z-score stood at 1.69 in assay [1]; 1.11 in assay [2]; 0.0607 in assay [3]; 0.0479 in [4]; 1.37 in assay [5]; 1.87 in assay [6]. The composite z-score turned out to be 1.37 in [8] and 0.107 in [9]. Also, the z-score in assay [7] is 0.324; in assay [10] it was -0.709 (inactive).

Take `CCCCCN1CC=CC23O[C@@H]4C=CCOC(=O)[C@@H]4[C@H]2C(=O)N(C(C)CO)[C@@H]3C1=O` (stereo not given in full): the composite z-score is -0.396 in assay [1]; -0.669 in assay [2]; 0.174 in assay [3]; -0.235 in [4]; -1.12 in assay [5]; -0.495 in assay [6]. Also, the composite z-score in assay [8] is -1.23; in assay [9], -0.383. Further, the results for the z-score in [7] and in assay [10] were -0.197 and 0.101 (inactive), respectively.

For `O=C(NC1CC1)[C@@H]1c2ccccc2C(=O)N(C2Cc3ccccc3C2)[C@H]1c1ccc(CO)cc1`, the composite z-score in assay [1] was 2.65; in assay [2], 1.18; in [3], 0.167; in [4], -0.677; in [5] it was 1.29; in assay [6], 0.988. For the same compound, the composite z-score in assay [8] was determined as 0.294; in [9] it was 0.0895. Also, the z-score was 1.64 in assay [7] and 0.659 (inactive) in [10].

For `COc1cc2c(cc1O)C(c1cccs1)N(Cc1ccc([N+](=O)[O-])o1)CC2` (stereo not given), the composite z-score in [1] is 0.737; in assay [2], 0.182; in assay [3], 0.215; in assay [4], 0.979; in assay [5] it was 0.257; in assay [6], 0.478. For the same compound, the composite z-score was -0.795 in assay [8] and 0.839 in [9]. Also, the z-score in assay [7] is 2.32; in assay [10], -2.26 (inactive).

In the case of `CS(=O)(=O)CCOC(=O)C1=CC(CCCO)=CC(c2ccc(CN3CCCC3)cc2)N(Cc2cccc(OC(F)(F)F)c2)C=C1C(=O)OCCS(C)(=O)=O` (stereo not given), the composite z-score in [1] amounted to 1.26; in [2], 1.09; in [3], 0.366; in assay [4] it was 0.675; in [5], 0.962; in [6] it was 0.964. The values for the composite z-score in assay [8] and in assay [9] were 0.889 and 0.404, respectively. Moreover, the z-score in assay [7] is 3.17; in assay [10] it was -2.68 (inactive).

For `COc1ccc([Si](C)(C)[C@@H]2[C@@H](CCn3cc([C@H](O)c4ccccc4)nn3)O[C@]3(C(=O)N(Cc4cccc(N5CCC5=O)c4)c4ccccc43)[C@H]2C)cc1`, the composite z-score was 0.963 in assay [1]; 0.227 in assay [2]; -0.285 in assay [3]; 0.119 in assay [4]; 1.15 in assay [5]; 1.06 in assay [6]. Further, the results for the composite z-score in [8] and in [9] were 0.0197 and 0.187, respectively. For the same compound, the z-score in assay [7] is 2.21; in [10] it was 0.258 (inactive).

In the case of `O=C1NC(=O)C2C1C=CC(C(O)c1ccc(I)cc1)N2Nc1ccccn1` (stereo not given), the composite z-score in [1] was 2.1; in assay [2], 0.134; in assay [3], 0.675; in [4], 0.791; in assay [5] it was 0.367; in assay [6], -0.109. In addition, the composite z-score was -0.19 in [8] and 1.23 in [9]. For the same compound, the values for the z-score in assay [7] and in assay [10] were -0.279 and -0.759 (inactive), respectively.

For the compound `COc1ccc([C@H]2C[C@H]3C(I)=C[C@@H]2C(=O)[C@]32CO2)cc1`, the composite z-score in assay [1] was -0.608; in assay [2] it was -0.658; in [3], -0.449; in assay [4] it was -0.193; in assay [5] it was 0.762; in assay [6], 1.14. The composite z-score is 0.983 in assay [8] and 0.24 in assay [9]. Besides, the values for the z-score in assay [7] and in assay [10] were 1.1 and -0.303 (inactive), respectively.

Turning to `N#Cc1ccc(C(O)C2C=CC3C(=O)N(c4ccccc4)C(=O)C3N2Nc2ccccc2F)cc1` (stereo not given), the composite z-score in [1] stood at 2.59; in [2], 1.05; in [3] it was 0.152; in assay [4], 0.97; in assay [5], 0.269; in assay [6], 0.191. The values for the composite z-score in assay [8] and in assay [9] were 0.284 and 0.144, respectively. The z-score was 0.0535 in [7] and 1.79 (inactive) in assay [10].

For the compound `O=C1NC(=O)C2C1C=CC(C(O)C=Cc1ccc([N+](=O)[O-])cc1)N2Nc1ccc(Cl)cc1Cl` (stereo not given), the composite z-score in assay [1] is 1.72; in assay [2] it was 1.11; in [3] it was 0.0716; in assay [4], 0.646; in assay [5] it was 1.04; in [6] it was -0.18. Further, the composite z-score in assay [8] was -0.443; in assay [9], 0.957. In addition, the z-score in assay [7] is 0.408; in assay [10] it was -3.39 (inactive).

On to `C=CCN1C(=O)[C@]2(Cc3ccccc3)N=C(c3ccc(OCCCO)cc3)O[C@@H]2c2ccccc21`, for which the composite z-score in assay [1] was determined as 3.16; in [2], 1.2; in assay [3], 0.145; in assay [4], 0.548; in assay [5], 1.37; in [6] it was 1.56. The values for the composite z-score in [8] and in [9] were 0.816 and 0.663, respectively. For the same compound, the values for the z-score in assay [7] and in assay [10] were 1.59 and -6.95 (inactive), respectively.

On to `C[N+](C)(C)CCCC[C@@H]1NC(=O)[C@H]2C[C@@H](C(=O)NCCCCCCNC(=O)CS)[C@@H](c3ccc(O)cc3)N2C1=O`, for which the composite z-score in assay [1] was 1.44; in assay [2] it was -0.0478; in assay [3], -0.103; in assay [4] it was -2.2; in assay [5], 1.36; in [6] it was 0.247. For the same compound, the composite z-score in [8] is 0.0544; in [9], -1.07. The z-score in assay [7] was -0.459; in assay [10], 0.24 (inactive).

For the compound `C=C(CCCC)/C(=C/C[C@H](OC(C)=O)c1ccc(OCCO)cc1)c1cnc2ccccc2c1`, the composite z-score in assay [1] is 0.91; in [2], 0.78; in assay [3], -0.115; in assay [4], 0.387; in [5] it was 0.735; in [6] it was 0.623. For the same compound, the composite z-score in [8] amounted to 1.15; in assay [9], 0.869. The values for the z-score in assay [7] and in assay [10] were 0.649 and -0.126 (inactive), respectively.
